Test results as given in paper PMC7819943, “Rice protein-binding microarrays: a tool to detect cis-acting elements near promoter regions in rice”.
In all, about 68,000 sequences were measured (“fluorescence intensity (a.u.)”: median about 9,100, highest 2% from about 16,000 on). The sample holds the highest values, similar sequences and a random draw of the others, so the mix is not that of the screen.

The sequences below were run against OsWRKY34 (Oryza sativa, UniProt Q0JBA9 1-250) (assay: protein-binding microarray (RPBM); PBS, 2% BSA, 51.3 ng/ul salmon testes DNA, 50 uM zinc acetate, 200 nM TF, 25 C, 1 h; high values mean tight binding). Details: protein: recombinant; tags: N-terminal polyhistidine and DsRed monomer fusion (pET32a); label: CyDye5-dUTP incorporated in the synthesized complementary strand; 3' TTTTT single-stranded linker to array surface; dsDNA, one strand shown.
Sequence of OsWRKY34 (Q0JBA9 entry or part of it): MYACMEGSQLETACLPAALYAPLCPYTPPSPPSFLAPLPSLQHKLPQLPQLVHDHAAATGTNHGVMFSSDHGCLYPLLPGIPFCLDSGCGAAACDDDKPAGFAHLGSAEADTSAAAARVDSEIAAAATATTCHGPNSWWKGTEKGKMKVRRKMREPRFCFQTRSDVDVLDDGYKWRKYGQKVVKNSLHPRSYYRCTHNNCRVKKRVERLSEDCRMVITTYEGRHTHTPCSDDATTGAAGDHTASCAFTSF
Method in brief: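 Binding signal is defined as the fluorescence intensity of each feature in arbitrary units, read on an Axon 4000B scanner. Transcription factors with N-terminal polyhistidine and DsRed fusions came from E. coli BL21-CodonPlus and were purified on Ni–NTA. They were incubated at 200 nM for 1 h at 25 °C on a custom Agilent array that had been made double-stranded with Cy5-dUTP, with 50 µM zinc acetate present, and the array was washed.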
For “TCTGCGAGGAAGAACCCATTCAGATTACGCTGCATTTTTTCGGAGTCACCTAGTGCAG”, the binding signal was 8660 fluorescence intensity (a.u.). With “CCATCACTAGAGCCTTTTGCCTTTGCTTGCACAATTACATCGGAGTCACCTAGTGCAG” the binding signal was 8850 fluorescence intensity (a.u.). “TTTTTAGGGTGTGGGTATTAGTTGGAAAATACAATAAATGCGGAGTCACCTAGTGCAG” was tested, and the binding signal was 9530 fluorescence intensity (a.u.). With “AGAATGTTTGCTCAAAGTATGTTTTTGTCATCTGTTTTTCCGGAGTCACCTAGTGCAG” the binding signal was 8800 fluorescence intensity (a.u.). For “TCAATCAACGGCTACTTGTATGTAATCTCCACGCATTCCACGGAGTCACCTAGTGCAG”, the binding signal was 8630 fluorescence intensity (a.u.). In the case of “ATTATACGTTAATGGCTTTCTCGTTTTGTATACGCTGATTCGGAGTCACCTAGTGCAG”, the binding signal is reported as 9600 fluorescence intensity (a.u.). With “TTTCATGCGTTCCAAGTTGTCATTACTCCTTTGTACTCTCCGGAGTCACCTAGTGCAG” the binding signal was 10700 fluorescence intensity (a.u.). “AGGGTTTGGTTGATTTTCGGATTTGGTTTGGTTTTGACGACGGAGTCACCTAGTGCAG” was tested, and the binding signal was 13300 fluorescence intensity (a.u.). In the case of “GGATCTCGTTTGTCTGGTTTTCGTAAGTTGAGGGACGGGTCGGAGTCACCTAGTGCAG”, the binding signal is reported as 8380 fluorescence intensity (a.u.). With “GACCTTTACTTTTTCATCCTACCTAAATGCATATTCCAATCGGAGTCACCTAGTGCAG” the binding signal was 9320 fluorescence intensity (a.u.). For “TTGGTGGTTGGTGGGGAGCGTGGAGATGGCGGGGCTGTCCCGGAGTCACCTAGTGCAG”, the binding signal was 22200 fluorescence intensity (a.u.). In the case of “CACCATCCATGCATATGCATCTTGTAGTTATTGCTTGCTCCGGAGTCACCTAGTGCAG”, the binding signal is reported as 9580 fluorescence intensity (a.u.). “TGTCTCTCTTTGACATCTTGTTTCCCATAACCTAAAGATACGGAGTCACCTAGTGCAG” was tested, and the binding signal was 8260 fluorescence intensity (a.u.). For “GAGGTAGGGAGAGGTTTCGTTAGGGTTTCGGGCGGGGATGCGGAGTCACCTAGTGCAG”, the binding signal was 19900 fluorescence intensity (a.u.). In the case of “CTCAACCTCTCGGTCGTCGGCCTCGTCCTCCGGGCCGGCACGGAGTCACCTAGTGCAG”, the binding signal is reported as 12000 fluorescence intensity (a.u.). For “GGTTTGTTTGTCGTTCATGTGACGAGCGCATCCGTTTTCCCGGAGTCACCTAGTGCAG”, the binding signal was 9140 fluorescence intensity (a.u.). For “TTCGTTTTTCTTTTTTTTTTGATGGGGAGGTTGTAAAATGCGGAGTCACCTAGTGCAG”, the binding signal was 13800 fluorescence intensity (a.u.). “GCGTTGAGGGCAGGCGGCGGCGCTTGGTGGCGGTGGGGCACGGAGTCACCTAGTGCAG” was tested, and the binding signal was 8370 fluorescence intensity (a.u.). For “TGGTGACTGGGTAGGTGGTGGTGGTGGTGCGCGGCGGCGGCGGAGTCACCTAGTGCAG”, the binding signal was 8620 fluorescence intensity (a.u.). With “ATCTTTCTTATGCTGGCCATGATCTATGTTGCTGTTTTTGCGGAGTCACCTAGTGCAG” the binding signal was 17700 fluorescence intensity (a.u.). With “CTAACCTGGACCGTCCATCCGCGCGAAGTTTTCTCCACCGCGGAGTCACCTAGTGCAG” the binding signal was 9060 fluorescence intensity (a.u.). In the case of “GCTGTTCCATGCTCCACAACCCCGGGTCATTGACCCAATCCGGAGTCACCTAGTGCAG”, the binding signal is reported as 16700 fluorescence intensity (a.u.). “ATGTATGACGCCGTTGACTTTTCGACCAACGTTTATTCGTCGGAGTCACCTAGTGCAG” was tested, and the binding signal was 30200 fluorescence intensity (a.u.). With “ATTTCTTACGTTGTTGCAGCTTTGTTTTTTTTGCTTATTTCGGAGTCACCTAGTGCAG” the binding signal was 14900 fluorescence intensity (a.u.). In the case of “CTTCTTCGGATCACTCGGTTGGTTTCTTGGTTTCTTGGTTCGGAGTCACCTAGTGCAG”, the binding signal is reported as 13000 fluorescence intensity (a.u.). With “GCTCGCTTTCTCAGGTCTTTCTCTTCCCCGTATCCCCACTCGGAGTCACCTAGTGCAG” the binding signal was 10500 fluorescence intensity (a.u.). For “GTTTTTCATATTTGACGATCAAACGGTGGTTTTAAAACTTCGGAGTCACCTAGTGCAG”, the binding signal was 8140 fluorescence intensity (a.u.). For “GTTTGTTGCAGTTTGGTGTGTATGTTTGTTGCACTTTGATCGGAGTCACCTAGTGCAG”, the binding signal was 9920 fluorescence intensity (a.u.). In the case of “TAAGGTTTCTTCTGGGATCATTACATATACCTATATGGTTCGGAGTCACCTAGTGCAG”, the binding signal is reported as 8100 fluorescence intensity (a.u.). For “CGTTGACTTTTTTAAATATGTTTGACCGTTTATGTTATTTCGGAGTCACCTAGTGCAG”, the binding signal was 44100 fluorescence intensity (a.u.). For “AGGCGAGCGAGGCGGGTGGGCGGGGAGCGAACCAACGACGCGGAGTCACCTAGTGCAG”, the binding signal was 8840 fluorescence intensity (a.u.). With “CAACCTCACCTACTTCCACTTCCTCGACACCAACGGCGTCCGGAGTCACCTAGTGCAG” the binding signal was 9590 fluorescence intensity (a.u.). For “TTGGTTGTGTGTGTGCCGCCGCGAGCCCGTGACGGCGCCCCGGAGTCACCTAGTGCAG”, the binding signal was 9390 fluorescence intensity (a.u.). In the case of “TACTACTCTCGTGTGGCAAAATTTTGTCTTAGTTCTTGAACGGAGTCACCTAGTGCAG”, the binding signal is reported as 8100 fluorescence intensity (a.u.). In the case of “ATCATATGAACACGTTATCTTTTTATTTTATACCGGTTCACGGAGTCACCTAGTGCAG”, the binding signal is reported as 8840 fluorescence intensity (a.u.). In the case of “TAACACCCAACACTTACACTCTGGCATTTTGGAGGTCTTGCGGAGTCACCTAGTGCAG”, the binding signal is reported as 8990 fluorescence intensity (a.u.). In the case of “CGGCCCAAGCTTCATTGACAAATTGTCTTGAATTTGTACACGGAGTCACCTAGTGCAG”, the binding signal is reported as 8510 fluorescence intensity (a.u.). With “TCGTTGACTTTTTAACCAACGTTTAACCATTCGTCTTATTCGGAGTCACCTAGTGCAG” the binding signal was 18600 fluorescence intensity (a.u.). “GGGTGGAGCTGAACTGATGGGCCGAACTATGTATGGTTGGCGGAGTCACCTAGTGCAG” was tested, and the binding signal was 9030 fluorescence intensity (a.u.). With “GTGCGTGTAAACTTTTTTGGGGTTGTTTTGGGCGGTTACTCGGAGTCACCTAGTGCAG” the binding signal was 18200 fluorescence intensity (a.u.). In the case of “TTGTCTCACCACTGCTTCGCATCCTCCGCCGCCGCCTCACCGGAGTCACCTAGTGCAG”, the binding signal is reported as 11000 fluorescence intensity (a.u.). With “ACGTTAGTTAAAAAGTCAACGGCGTCATCCATTAAAATACCGGAGTCACCTAGTGCAG” the binding signal was 8900 fluorescence intensity (a.u.).
